# Data as given in PubChem BioAssay (EPA / NIEHS).
# “And” between values parts separate entries of the source, which are not always exact repeats. Equal values may be shown once. Results filed as inconclusive are left out. Some compounds were tested as several samples or in several runs, with calls that do not always agree. The source made the active and inactive calls. The calls were made as follows, unless noted: active = hit-call score of the fitted dose curve at least 0.9, where 1 is the maximum; inactive = score below 0.9.
# Experiments:
# [1] = read-out: Interleukin-8 (IL8), CXCL8 (gene 3576); experiment: BSK_3C_IL8: BioMAP Diversity Plus: 3C Assay for Interleukin-8 (IL8) Biomarker Activity (AID 2283020); conditions: primary human endothelial cells (HUVEC); actives raise or lower the signal
# How it was run: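 IL-8 was measured by ELISA in HUVEC cultures 24 h after chemical dosing, with gain or loss of signal fitted relative to DMSO. Parallel SRB total-protein staining tracked overt cytotoxicity.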
# [2] = read-out: Monokine induced gamma interferon (MIG), CXCL9 (gene 4283); experiment: BSK_3C_MIG: BioMAP Diversity Plus: 3C Assay for Monokine induced gamma interferon (MIG) Biomarker Activity (AID 2283021); conditions: primary human endothelial cells (HUVEC); actives raise or lower the signal;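 as to AC50: MIG protein level measured by immunoassay in the treated endothelial cultures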
# How it was run: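 ELISA measurement of MIG in human umbilical vein endothelial cells 24 h after treatment. Cytotoxicity tracked by SRB staining in parallel cultures; gain or loss of signal fitted relative to DMSO.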
# [3] = target: human Vitamin D Receptor (VDR), VDR (gene 7421) (UniProt P11473); experiment: ATG_VDR_TRANS: Attagene TRANS-FACTORIAL HepG2 Assay for human Vitamin D Receptor (VDR) (AID 2283022; active = hit-call score of the fitted dose curve at least 0.9, where 1 is the maximum)
# human Vitamin D Receptor (VDR), VDR (gene 7421), sequence (P11473 whole entry, looked up, the tested form may be a part): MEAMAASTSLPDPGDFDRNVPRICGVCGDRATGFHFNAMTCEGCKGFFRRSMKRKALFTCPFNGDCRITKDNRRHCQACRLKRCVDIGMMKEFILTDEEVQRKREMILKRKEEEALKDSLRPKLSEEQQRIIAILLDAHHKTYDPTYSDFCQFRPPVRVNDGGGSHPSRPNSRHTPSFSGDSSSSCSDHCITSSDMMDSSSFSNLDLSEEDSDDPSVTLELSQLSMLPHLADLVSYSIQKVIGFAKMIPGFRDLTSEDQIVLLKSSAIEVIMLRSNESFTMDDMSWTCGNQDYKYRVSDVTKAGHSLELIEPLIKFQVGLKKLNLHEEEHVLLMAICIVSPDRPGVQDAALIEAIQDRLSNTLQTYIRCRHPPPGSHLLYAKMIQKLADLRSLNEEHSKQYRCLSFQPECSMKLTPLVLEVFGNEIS
# How it was run: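 Transactivation by an exogenous VDR-Gal4 chimera in transiently transfected HepG2 cells was measured as reporter transcript level 24 hours after chemical treatment. RT-PCR products were analysed by capillary electrophoresis and fitted in the positive direction relative to DMSO.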
# [4] = BSK_3C_SRB: Viability Assessment in the BioMAP Diversity Plus: 3C Assay (AID 2283023); conditions: primary human endothelial cells (HUVEC);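 also: fitted both ways against DMSO so a hit may be signal rise or drop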
# How it was run: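 Cytotoxicity readout in parallel HUVEC 3C cultures: after 24 h compound exposure, cells fixed with 10% TCA, stained with 0.1% SRB and read at 560 nm. Gain or loss relative to DMSO fitted.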
# [5] = read-out: Matrix Metallopeptidase 1 (MMP1), MMP1 (gene 4312); experiment: BSK_BE3C_MMP1: BioMAP Diversity Plus: BE3C Assay for Matrix Metallopeptidase 1 (MMP1) Biomarker Activity (AID 2283024); conditions: primary human bronchial epithelial cells; actives raise or lower the signal
# How it was run: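 ELISA measurement of MMP-1 after 24 h compound exposure of primary human bronchial epithelial cells. Changes in either direction fitted relative to DMSO; parallel SRB staining checked overt cytotoxicity.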
# [6] = BSK_3C_Vis: BioMAP Diversity Plus: 3C Assay for Morphology Visualization (AID 2283025); conditions: primary human endothelial cells (HUVEC);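 also: fitted both ways so gain or loss versus DMSO counts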;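 as to AC50: light microscopy image of cell morphology used as background control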
# How it was run: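 Light-microscopy visualization of HUVEC cultures at 24 h post-treatment, with DMSO as baseline for bidirectional fitting.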
# [7] = read-out: Pselectin, SELP (gene 6403); experiment: BSK_4H_Pselectin: BioMAP Diversity Plus: 4H Assay for Pselectin Biomarker Activity (AID 2283026); conditions: primary human endothelial cells (HUVEC); actives raise or lower the signal
# How it was run: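 ELISA of surface P-selectin on HUVEC, 24 h after dosing, with parallel SRB staining (0.1% after 10% TCA fixation, 560 nm) for overt cytotoxicity. Activity fitted in both directions relative to DMSO.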
# [8] = BSK_4H_SRB: Viability Assessment in the BioMAP Diversity Plus: 4H Assay (AID 2283027); conditions: primary human endothelial cells (HUVEC);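 also: cells exposed to compound for 24 h before staining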;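 as to AC50: curves fitted both ways versus DMSO so AC50 may be loss or gain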
# How it was run: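 Cytotoxicity readout: sulforhodamine B (0.1%) staining of total protein after 10% TCA fixation, measured at 560 nm in human umbilical vein endothelium at 24 h. DMSO set the baseline; fitting was bidirectional.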
# [9] = BSK_BE3C_SRB: Viability Assessment in the BioMAP Diversity Plus: BE3C Assay (AID 2283028); conditions: primary human bronchial epithelial cells;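 as to AC50: fitted both ways so AC50 may mark signal gain or loss versus DMSO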
# How it was run: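 Cytotoxicity read-out: SRB (0.1%) staining of TCA-fixed (10%) human lung bronchial epithelial cells, absorbance 560 nm, 24 h post-dosing. Curves fitted both directions relative to DMSO.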
# [10] = read-out: Thrombomodulin, THBD (gene 7056); experiment: BSK_3C_Thrombomodulin: BioMAP Diversity Plus: 3C Assay for Thrombomodulin Biomarker Activity (AID 2283029); conditions: primary human endothelial cells (HUVEC); actives raise or lower the signal
# How it was run: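 ELISA measurement of thrombomodulin on HUVEC surface 24 h after chemical dosing; activity fitted in both directions relative to DMSO vehicle.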
# [11] = read-out: Urokinase-type plasminogen activator receptor (uPAR), PLAUR (gene 5329); experiment: BSK_4H_uPAR: BioMAP Diversity Plus: 4H Assay for Urokinase-type plasminogen activator receptor (uPAR) Biomarker Activity (AID 2283030); conditions: primary human endothelial cells (HUVEC); actives raise or lower the signal
# How it was run: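 uPAR level read by ELISA on HUVEC cultures (BioMAP 4H) 24 h post-dosing, analyzed for gain or loss relative to DMSO. Parallel SRB staining assessed overt cytotoxicity.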
# [12] = read-out: Vascular endothelial growth factor receptor 2 (Homo sapiens) (UniProt P35968); experiment: BSK_4H_VEGFRII: BioMAP Diversity Plus: 4H Assay for Vascular endothelial growth factor receptor 2 (VEGFR2) Biomarker Activity (AID 2283031); conditions: primary human endothelial cells (HUVEC); actives raise or lower the signal;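 as to AC50: cell-surface VEGFR2 protein level quantified by ELISA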
# How it was run: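 Measured by ELISA after 24 h of compound treatment: VEGFR2 on primary human umbilical vein endothelial cells, fitted in both directions relative to DMSO. Parallel cultures received SRB staining (560 nm) for overt cytotoxicity.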
# [13] = read-out: Human Leukocyte Antigen - DR isotype (HLADR), HLA-DRA (gene 3122); experiment: BSK_BE3C_HLADR: BioMAP Diversity Plus: BE3C Assay for Human Leukocyte Antigen - DR isotype (HLADR) Biomarker Activity (AID 2283032); conditions: primary human bronchial epithelial cells; actives raise or lower the signal
# How it was run: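 Cell-surface HLA-DR ELISA readout at 24 h after dosing in the BE3C primary human lung bronchial epithelial system; gain or loss of signal against DMSO, with parallel sulforhodamine B staining of total protein for overt cytotoxicity.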
# [14] = read-out: Vascular cell adhesion molecule 1 (VCAM1), VCAM1 (gene 7412); experiment: BSK_4H_VCAM1: BioMAP Diversity Plus: 4H Assay for Vascular cell adhesion molecule 1 (VCAM1) Biomarker Activity (AID 2283033); conditions: primary human endothelial cells (HUVEC); actives raise or lower the signal;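 as to outcome: cell-surface VCAM-1 protein measured by ELISA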
# How it was run: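 VCAM-1 ELISA read 24 h after chemical dosing of HUVEC in the BioMAP 4H system, with gain or loss of signal fitted relative to DMSO. Parallel SRB staining (560 nm) checked overt cytotoxicity.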
# [15] = read-out: Interferon-gamma inducible Protein 10 (IP10), CXCL10 (gene 3627); experiment: BSK_BE3C_IP10: BioMAP Diversity Plus: BE3C Assay for Interferon-gamma inducible Protein 10 (IP10) Biomarker Activity (AID 2283034); conditions: primary human bronchial epithelial cells; actives raise or lower the signal
# How it was run: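 IP-10 quantified by ELISA in human primary bronchial epithelial cell cultures at 24 hours post-dosing. Gain or loss of signal fitted relative to DMSO; parallel SRB staining assessed overt cytotoxicity.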
# [16] = read-out: Monokine induced gamma interferon (MIG), CXCL9 (gene 4283); experiment: BSK_BE3C_MIG: BioMAP Diversity Plus: BE3C Assay for Monokine induced gamma interferon (MIG) Biomarker Activity (AID 2283035); conditions: primary human bronchial epithelial cells; actives raise or lower the signal;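 as to outcome: MIG protein measured by ELISA in BE3C cultures after 24 h of dosing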
# How it was run: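 hu bronchial epithelial 1° cells, 24 h cpd; MIG by ELISA; bidirectional fit, DMSO = baseline.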
# [17] = read-out: Transforming growth factor beta 1 (TGFb1), TGFB1 (gene 7040); experiment: BSK_BE3C_TGFb1: BioMAP Diversity Plus: BE3C Assay for Transforming growth factor beta 1 (TGFb1) Biomarker Activity (AID 2283036;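 as to outcome: TGF-b1 protein level measured by ELISA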); conditions: primary human bronchial epithelial cells; actives raise or lower the signal
# How it was run: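 ELISA readout of TGF-b1 from human lung bronchial epithelial primary cells, taken 24 h post-treatment. Gain or loss of signal fitted relative to DMSO baseline, with parallel SRB staining for overt cytotoxicity.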
# [18] = read-out: Plasminogen activator inhibitor-1 (PAI1), SERPINE1 (gene 5054); experiment: BSK_BE3C_PAI1: BioMAP Diversity Plus: BE3C Assay for Plasminogen activator inhibitor-1 (PAI1) Biomarker Activity (AID 2283037); conditions: primary human bronchial epithelial cells; actives raise or lower the signal
# How it was run: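 PAI-1 was measured by ELISA in human primary bronchial epithelial cultures 24 h after chemical dosing, with cytotoxicity checked by SRB total-protein staining in parallel cultures. Activity was fitted in both directions relative to DMSO.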
# [19] = read-out: urokinase plasminogen activator (uPA), PLAU (gene 5328); experiment: BSK_BE3C_uPA: BioMAP Diversity Plus: BE3C Assay for urokinase plasminogen activator (uPA) Biomarker Activity (AID 2283038); conditions: primary human bronchial epithelial cells; actives raise or lower the signal;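 as to outcome: uPA protein level quantified by ELISA in cell cultures; uPA read one day after compound addition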
# How it was run: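 ELISA for uPA on human primary bronchial epithelial cultures 24 h post-treatment, gain or loss against DMSO. Parallel SRB staining (0.1% after 10% TCA fixation, 560 nm) assessed overt cytotoxicity.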
# [20] = read-out: Urokinase-type plasminogen activator receptor (uPAR), PLAUR (gene 5329); experiment: BSK_BE3C_uPAR: BioMAP Diversity Plus: BE3C Assay for Urokinase-type plasminogen activator receptor (uPAR) Biomarker Activity (AID 2283039); conditions: primary human bronchial epithelial cells; actives raise or lower the signal;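 as to outcome: cells exposed to compound for one day before measurement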
# How it was run: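 uPAR levels were measured by ELISA after 24 h compound treatment of primary human bronchial epithelial cells, fitted in both directions relative to DMSO. Parallel SRB staining served as the cytotoxicity read-out.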
structure (smiles),measurement,setting,value
COC(=O)c1ccccc1CS(=O)(=O)NC(=O)Nc1nc(OC)cc(OC)n1,outcome,[1],inactive
same,outcome,[2],inactive
same,outcome,[3],inactive
same,outcome,[4],inactive
same,outcome,[5],inactive
same,outcome,[6],inactive
same,outcome,[7],inactive
same,outcome,[8],inactive
same,outcome,[9],inactive
same,outcome,[10],inactive
same,outcome,[11],inactive
same,outcome,[12],inactive
same,outcome,[13],inactive
same,outcome,[14],inactive
same,outcome,[15],inactive
same,outcome,[16],inactive
same,outcome,[17],inactive
same,outcome,[18],inactive
same,outcome,[19],inactive
same,outcome,[20],inactive
Clc1ccccc1-c1nnc(-c2ccccc2Cl)nn1,outcome,[1],inactive
same,outcome,[2],inactive
same,outcome,[3],inactive
same,outcome,[4],inactive
same,outcome,[5],inactive
same,outcome,[6],inactive
same,outcome,[7],inactive
same,outcome,[8],inactive
same,outcome,[9],inactive
same,outcome,[10],inactive
same,outcome,[11],inactive
same,outcome,[12],inactive
same,outcome,[13],inactive
same,outcome,[14],inactive
same,outcome,[15],inactive
same,outcome,[16],inactive
same,AC50,[17],32.5 µM (active)
same,outcome,[18],inactive
same,outcome,[19],inactive
same,outcome,[20],inactive
Oc1cc(Cl)ccc1Oc1ccc(Cl)cc1Cl,AC50,[1],27.3 µM (active) [middle of 4 runs]
same,AC50,[2],32.6 µM (active) [middle of 4 runs]
same,outcome,[3],inactive
same,AC50,[4],10.8 µM (active) [middle of 4 runs]
same,AC50,[5],32.6 µM (active) [middle of 4 runs]
same,AC50,[6],12.6 µM (active) [middle of 4 runs]
same,AC50,[7],12.3 µM (active) [middle of 4 runs]
same,AC50,[8],20.4 µM (active) and 17.8 µM (active) and 20.9 µM (active)
same,AC50,[9],31.4 µM (active) [middle of 4 runs]
same,outcome,[10],inactive
same,AC50,[11],14.7 µM (active) [middle of 4 runs]
same,AC50,[12],6.66 µM (active) and 9.59 µM (active)
same,outcome,[12],inactive
same,AC50,[13],30.3 µM (active) [middle of 4 runs]
same,AC50,[14],23.8 µM (active) [middle of 4 runs]
same,AC50,[15],29.3 µM (active) [middle of 4 runs]
same,AC50,[16],36 µM (active) [middle of 4 runs]
same,AC50,[17],27.5 µM (active) [middle of 4 runs]
same,AC50,[18],30.1 µM (active) [middle of 4 runs]
same,AC50,[19],31.2 µM (active) [middle of 4 runs]
same,AC50,[20],30.5 µM (active) [middle of 4 runs]
COP(=S)(OC)Oc1ccc([N+](=O)[O-])cc1,AC50,[1],2.36 µM (active)
same,outcome,[2],inactive
same,outcome,[3],inactive
same,AC50,[4],23 µM (active)
same,outcome,[5],inactive
same,AC50,[6],14.4 µM (active)
same,outcome,[7],inactive
same,AC50,[8],5.97 µM (active)
same,outcome,[9],inactive
same,outcome,[10],inactive
same,outcome,[11],inactive
same,outcome,[12],inactive
same,outcome,[13],inactive
same,AC50,[14],20.1 µM (active)
same,outcome,[15],inactive
same,outcome,[16],inactive
same,AC50,[17],9.07 µM (active)
same,outcome,[18],inactive
same,outcome,[19],inactive
same,outcome,[20],inactive
CNC(=O)/C=C(\C)OP(=O)(OC)OC,outcome,[1],inactive
same,outcome,[2],inactive
same,outcome,[3],inactive
same,outcome,[4],inactive
same,outcome,[5],inactive
same,outcome,[6],inactive
same,outcome,[7],inactive
same,outcome,[8],inactive
same,outcome,[9],inactive
same,outcome,[10],inactive
same,outcome,[11],inactive
same,outcome,[12],inactive
same,outcome,[13],inactive
same,outcome,[14],inactive
same,outcome,[15],inactive
same,outcome,[16],inactive
same,outcome,[17],inactive
same,outcome,[18],inactive
same,outcome,[19],inactive
same,outcome,[20],inactive
